Records with an inconclusive call do not appear. Values without a mark were called inactive. Calls of active or inactive are those of the source. The call rests on the fitted dose curve; in most records, active means well fitted curve in the direction sought with a large enough effect; inconclusive means small, poorly fitted or top-dose-only effect, or another doubt; inactive means no such curve, though single readings can be large; an effect the other way counts as inactive or inconclusive.
Experiment: Quantitative highthroughput screen to assess conditional lethalithy of NOMO1 cells grown in Human Plasma-Like Medium with dialyzed fetal bovine serum (HPLM+ds) (AID 1963878);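 on viability: 100% = DMSO wells and 0% = empty wells on each plate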
Settings: NOMO1 AML cells in HPLM+ds, CellTiter-Glo viability, 48 h; series mostly up to 45.8 µM; viability: at the top concentration
How it was run: (§1)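 Each medium arm—HPLM with 10% dialyzed FBS, or RPMI1640 with 5 mM glucose and 10% untreated or dialyzed FBS—was screened against an 11-point, 3-fold compound titration for 48 h at 37 °C, with CellTiter-Glo luminescence as endpoint.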
Further: nearly all actives have a fitted effect of over 35% in size.
Potency means the concentration at half of the fitted maximal effect.

Row | Compound | Potency | viability
1 | Oc1ccc(-c2nc(-c3ccc(F)cc3)c(-c3ccncc3)[nH]2)cc1 | 3.72 µM (active) | –
2 | Cc1c(C(=O)Nc2ccc(N3C[C@@H](C)O[C@@H](C)C3)nc2)cccc1-c1ccc(OC(F)(F)F)cc1 | 3.32 µM (active) | –
3 | CC(C)NCC(O)c1ccc(NS(C)(=O)=O)cc1 (centres undefined) | – | 115%
4 | COc1ccc(C2CNC(=O)C2)cc1OC1CCCC1 (centres undefined) | – | 99%
5 | CCn1c(-c2nonc2N)nc2cncc(CNC3CCNCC3)c21 | 3.72 µM (active) | –
6 | Cc1ncc([N+](=O)[O-])n1CCO | – | 97%
7 | C=C(C)[C@@H]1CC[C@]2(C)CC[C@]3(C)[C@H](CC[C@@H]4[C@@]5(C)CC[C@H](O)C(C)(C)[C@H]5CC[C@]43C)[C@@H]12 | – | 107%
8 | C[Se]CCC(N)C(=O)O (centres undefined) | – | 92% [at 92.2 µM]
9 | COc1ccc2c(c1)c(CC(=O)OCC(=O)O)c(C)n2C(=O)c1ccc(Cl)cc1 | – | 102%
10 | O=c1cc(N2CCOCC2)oc2c(-c3cccc4c3sc3ccccc34)cccc12 | – | 89.1%
11 | CC(C)[C@H](N)C(=O)OCCOCn1cnc2c(=O)[nH]c(N)nc21 | – | 111%
12 | COc1cc2ncnc(Nc3cccc(Br)c3)c2cc1OC | – | 81.9%
13 | NS(=O)(=O)c1cccc2c1C(=O)c1cccc(O)c1C2=O | 20.9 µM (active) | –
14 | Cn1cc(C[C@@H](N)C(=O)O)c2ccccc21 | – | 100% [at 23.2 µM]
15 | CCCn1c(=O)c2[nH]c(C34CC5CC3C[C@@H](C5)C4)nc2n(CCC)c1=O | – | 117%
16 | CC(C)(OCc1nn(Cc2ccccc2)c2ccccc12)C(=O)O | – | 105%
17 | O=c1cc(-c2cccc3c2Sc2ccccc2S3)oc(N2CCOCC2)c1 | – | 81.2%
18 | COc1cc2c(Nc3ccc(Cl)c(Cl)c3F)ncnc2cc1OCC1C[C@@H]2CN(C)C[C@@H]2C1 (some centres undefined) | 13.2 µM (active) | –
19 | CN(C)c1nc(N(C)C)nc(N(C)C)n1 | – | 102%
20 | O=C(Nc1ncc(SCCN2CCCC2)s1)[C@]1(c2ccc(S(=O)(=O)C3CC3)cc2)C[C@@H]1C1CCCCC1 | 18.7 µM (active) | –
21 | C[C@H](CCC(=O)O)[C@H]1CCC2C3C[C@H](O)[C@@H]4C[C@H](O)CC[C@]4(C)C3CC[C@@]21C (some centres undefined) | – | 106%
22 | CCN(CC)CCNC(=O)c1ccc2nc(-c3ccccc3)c(-c3ccc(CN4CCC(n5c(=O)[nH]c6ccccc65)CC4)cc3)nc2c1 | 2.35 µM (active) | –
23 | Oc1cc2c(cc1O)C1c3ccc(O)c(O)c3OCC1(O)C2 (centres undefined) | – | 105%
24 | COc1cc(NS(=O)(=O)c2ccc(N)cc2)nc(OC)n1 | – | 99.4%
25 | CCc1cc(C(N)=S)ccn1 | – | 97%

Experiment: Quantitative highthroughput screen to assess conditional lethalithy of P12 Ichikawa cells grown in Human Plasma-Like Medium with dialyzed fetal bovine serum (HPLM+ds) (AID 1963879)
Settings: ATP luminescence, 48 h; Potency: viability; series mostly up to 45.8 µM; viability: at the top concentration
How it was run: as §1

Row | Compound | Potency | viability
26 | Oc1ccc(-c2nc(-c3ccc(F)cc3)c(-c3ccncc3)[nH]2)cc1 | 5.26 µM (active) | –
27 | Cc1c(C(=O)Nc2ccc(N3C[C@@H](C)O[C@@H](C)C3)nc2)cccc1-c1ccc(OC(F)(F)F)cc1 | 2.35 µM (active) | –
28 | CC(C)NCC(O)c1ccc(NS(C)(=O)=O)cc1 (centres undefined) | – | 103%
29 | COc1ccc(C2CNC(=O)C2)cc1OC1CCCC1 (centres undefined) | – | 97%
30 | CCn1c(-c2nonc2N)nc2cncc(CNC3CCNCC3)c21 | 6.62 µM (active) | –
31 | Cc1ncc([N+](=O)[O-])n1CCO | – | 100%
32 | C=C(C)[C@@H]1CC[C@]2(C)CC[C@]3(C)[C@H](CC[C@@H]4[C@@]5(C)CC[C@H](O)C(C)(C)[C@H]5CC[C@]43C)[C@@H]12 | – | 100%
33 | C[Se]CCC(N)C(=O)O (centres undefined) | – | 97% [at 92.2 µM]
34 | COc1ccc2c(c1)c(CC(=O)OCC(=O)O)c(C)n2C(=O)c1ccc(Cl)cc1 | – | 102%
35 | O=c1cc(N2CCOCC2)oc2c(-c3cccc4c3sc3ccccc34)cccc12 | – | 93.1%
36 | CC(C)[C@H](N)C(=O)OCCOCn1cnc2c(=O)[nH]c(N)nc21 | – | 93.8%
37 | COc1cc2ncnc(Nc3cccc(Br)c3)c2cc1OC | – | 102%
38 | NS(=O)(=O)c1cccc2c1C(=O)c1cccc(O)c1C2=O | 26.4 µM (active) | –
39 | Cn1cc(C[C@@H](N)C(=O)O)c2ccccc21 | – | 102% [at 23.2 µM]
40 | CCCn1c(=O)c2[nH]c(C34CC5CC3C[C@@H](C5)C4)nc2n(CCC)c1=O | – | 97.4%
41 | CC(C)(OCc1nn(Cc2ccccc2)c2ccccc12)C(=O)O | – | 110%
42 | O=c1cc(-c2cccc3c2Sc2ccccc2S3)oc(N2CCOCC2)c1 | – | 98.1%
43 | COc1cc2c(Nc3ccc(Cl)c(Cl)c3F)ncnc2cc1OCC1C[C@@H]2CN(C)C[C@@H]2C1 (some centres undefined) | 20.9 µM (active) | –
44 | CN(C)c1nc(N(C)C)nc(N(C)C)n1 | – | 100%
45 | C[C@H](CCC(=O)O)[C@H]1CCC2C3C[C@H](O)[C@@H]4C[C@H](O)CC[C@]4(C)C3CC[C@@]21C (some centres undefined) | – | 109%
46 | CCN(CC)CCNC(=O)c1ccc2nc(-c3ccccc3)c(-c3ccc(CN4CCC(n5c(=O)[nH]c6ccccc65)CC4)cc3)nc2c1 | 2.35 µM (active) | –
47 | Oc1cc2c(cc1O)C1c3ccc(O)c(O)c3OCC1(O)C2 (centres undefined) | – | 106%
48 | COc1cc(NS(=O)(=O)c2ccc(N)cc2)nc(OC)n1 | – | 98.8%
49 | CCc1cc(C(N)=S)ccn1 | 14.8 µM (active) | –

Source: PubChem BioAssay (NCATS)
